Legend:
[1] = tested on: P. falciparum NF54-pfs16-GFP early (I-III) stage gametocytes; assay: relative % inhibition of viable gametocyte number; higher = more gametocytocidal; conditions: stage: early (I-III) gametocyte, incubation 72 h
In short: (§1)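 NF54 pfs16-GFP gametocytes, magnet-isolated at early (I/IIa, day 2) or late (day 8) stage, were plated at 10% parasitaemia, 0.1% haematocrit in 384-well poly-D-lysine imaging plates with compound in duplicate at 5 or 0.5 µM. Plates were incubated 72 h at 37°C, 5% CO2, 5% O2, then overnight with MitoTracker Red. Confocal imaging counted elongated GFP objects with MitoTracker signal above cut-off as viable gametocytes. Relative inhibition was normalised to in-plate vehicle and positive-control wells.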

[2] = tested on: P. falciparum NF54-pfs16-GFP late (IV-V) stage gametocytes; assay: as above; conditions: stage: late (IV-V) gametocyte, incubation 72 h
In short: as §1

Compound | relative % inhibition ([1]; 0.5 µM) | relative % inhibition ([1]; 5 µM) | relative % inhibition ([2]; 0.5 µM) | relative % inhibition ([2]; 5 µM)
FC(F)(F)c1cccc(Nc2nc(-c3ccccc3)nc3ncccc23)c1 | 5.1% | -19.6% | 2.84% | -1.26%
CC(C)(C)C(=O)Nc1ccc(C(=O)Nc2cccc(-c3nc4ccccc4[nH]3)c2)cc1 | 7.02% | 15.3% | 3.45% | 17.3%
Cc1ccc(-c2nc3ccccc3o2)cc1NCc1cc(Cc2ccccc2)ccc1O | 9.8% | 95.1% | 13.4% | 48.6%
COc1ccc(CNC2CCN(c3ccc(NC(=O)c4cccc(Cl)c4)cc3)CC2)cc1OC | -12.4% | 79% | -4.13% | -22%
CCOC(=O)c1cn(CC)c2cc(N3CCCCC3)c(F)cc2c1=O | 22% | 17% | 91.5% | 93.5%
COc1cc(C(=O)Nc2nc3c(cc4c5c(cccc53)CC4)s2)cc(OC)c1OC | 5.49% | 13.9% | 12.4% | 5.43%
COc1ccc(-c2nonc2NC(=O)c2cccc(C)c2)cc1OC | 15.3% | 39.2% | -13.4% | -9.12%
O=C(NCc1ccco1)C1CCN(S(=O)(=O)c2ccc(Br)cc2)CC1 | -6.48% | -2.56% | 29% | 51.5%
Cc1cc(C)cc(Nc2cc(C)nc3nc(C(F)(F)F)nn23)c1 | -6.02% | 10% | -4.65% | -1.16%
Oc1ccc(-c2nc(-c3ccc4oc5ccc(-c6[nH]c(-c7ccc(O)cc7)nc6-c6ccccc6)cc5c4c3)c(-c3ccccc3)[nH]2)cc1 | 92.1% | 107% | 3.61% | 52.7%
CCN(CC)CCNc1ncnc2c1[nH]c1ccc(Cl)cc12 | 14.5% | 79.1% | 2.71% | 24.8%
OC(CNC1CCCC1)Cn1c2ccccc2c2ccccc21 (stereo not drawn) | 15.6% | 91.7% | 24.2% | 66%
COc1ccc(C=C2SC(=N)N(c3ccccc3OC)C2=O)cc1 | 11% | 63.6% | 0% | 67.5%
N=c1n(CCN2CCCCC2)c2ccccc2n1CC(=O)c1ccc(Cl)c(Cl)c1 | -10.5% | 76.8% | 55.4% | 96.9%
COc1ccc(-c2cc3c(SCC(=O)Nc4cc(C(F)(F)F)ccc4Cl)nccn3n2)cc1 | 14.5% | -14.1% | -14.3% | 3.88%
CCn1c(SCC(=O)Nc2cc(C(F)(F)F)ccc2Cl)nc2ccccc2c1=O | 27.2% | 5.95% | 5.8% | -6.79%
Cc1nc2ccccc2c(O)c1CC=C(Cl)Cl | 4.23% | 3.33% | 33.4% | 49.4%
OCCNc1nc(Nc2ccc(Cl)c(Cl)c2)nc2ccccc12 | -6.33% | -11% | 53.9% | 52.3%
CCCCCn1c(=N)n(CC(O)COc2cccc(C)c2)c2ccccc21 (stereo not drawn) | 37.7% | 74.5% | -3.63% | 56%
COc1cc2c(cc1OC)C1=NNC(=O)C1=NC(C)(C)C2 | 71.5% | 88.6% | 100% | 98.5%
O=C1CC(O)(C(F)(F)C(F)(F)F)Oc2ccccc21 (stereo not drawn) | 0.889% | 0.745% | -15.1% | 4.41%
CCC(=O)Nc1nnc(Cc2ccc(OC)c(OC)c2)s1 | 16.8% | 4.14% | 0.759% | 6.51%
O=C(Nc1cccc(C(F)(F)F)c1)c1cc(Cl)ccc1O | -0.916% | 104% | 15% | 30.1%
Cc1ccc(NC(=O)Nc2cccc(Cl)c2)cc1F | 11% | 28.9% | -16% | 21.8%

Compound | relative % inhibition ([1]; 0.5 µM) | relative % inhibition ([1]; 5 µM) | relative % inhibition ([2]; 0.5 µM) | relative % inhibition ([2]; 5 µM)
CNCCCNc1ccnc2cc(Cl)ccc12 | 106% | 106% | 26.6% | 39.1%
CC(=O)Nc1nnc(SCc2c(C)cc(C(C)(C)C)cc2C)s1 | 13.5% | 19.8% | -4.86% | 60.7%
CC(C)(C)c1ccc2c(c1)CN(Cc1ccc(Cl)cc1)CO2 | 9.71% | 98.4% | 27.3% | 54.6%
COc1cccc(NC(=O)[C@H](C(C)C)n2c(=O)[nH]c3ccccc3c2=O)c1 | 70.7% | 97.8% | 35% | 59.9%
COc1ccc(C(=O)NC(c2ccccc2Cl)c2cc(Cl)c3cccnc3c2O)cc1 (stereo not drawn) | 5.42% | 49.4% | 18.6% | 38.6%
CCOc1ccc(Nc2c3ccccc3nc3ccccc23)cc1 | -20.8% | 84% | 8.64% | 20.9%
O=C(Nc1ccc(C23CC4CC(CC(c5ccccc5)(C4)C2)C3)cc1)c1cccs1 | -8.5% | 12.3% | 12.9% | 31.6%
CN(C)c1ccc(N=Cc2ccc(N3CCOCC3)cc2)cc1 | 2.5% | 48.6% | 22.1% | 62%
O=C(NCc1ccco1)C1CCN(S(=O)(=O)c2ccc(Cl)cc2)CC1 | 7.81% | 3.24% | 18.1% | 50%
CCOc1ccc(-c2nc(NC(=O)c3cccc(S(C)(=O)=O)c3)sc2C)cc1 | 17.8% | 15.4% | 4.66% | -3.57%
O=C(Nc1ccsc1C(=O)NC1CCCCC1)c1ccc(F)cc1 | -1.56% | 19.9% | -4.86% | -23.6%
CC1=C(CC(=O)c2cccc([N+](=O)[O-])c2)C(=O)c2ccccc2C1=O | 48% | 60% | 39.3% | 54.1%
Cc1cc(N2CCCC2)nc(Nc2ccc(NC(=O)CCc3ccccc3)cc2)n1 | 53.7% | 89.6% | 6.75% | 21%
CCOc1cc(Br)c(C(C)NC(=O)c2cccc(OC)c2)cc1OCC (stereo not drawn) | 9.37% | 46.2% | 11.2% | 42.6%
Cc1ccc(N2C3c4ccccc4N(S(=O)(=O)c4ccc(C)cc4)C2c2ccccc2N3S(=O)(=O)c2ccc(C)cc2)cc1 | 61% | 95.1% | 95% | 98.9%
Cc1cccc(N2C(=O)C3C(C2=O)C2(c4ccccc4)C(=O)C3(c3ccccc3)C(c3ccc4c(c3)OCO4)=C2c2ccc3c(c2)OCO3)c1 (stereo not drawn) | 56.2% | 66.1% | 24.7% | 10.9%
O=C(Nc1ccccc1O)c1ccc(-c2ccc(Cl)cc2Cl)o1 | 21.2% | -5.25% | 19.3% | 17.5%
Oc1ccccc1CNCC12CC3CC(CC(C3)C1)C2 | 91.6% | 84.2% | 44.7% | 29.3%
CC(C)OCc1cc(CN2CCN(c3cccc(Cl)c3)CC2)c(O)c2ncccc12 | 10.9% | 96.4% | 8.7% | 98.4%
COCCNC(=O)c1ccc(OC2CCN(Cc3ccc(F)c(F)c3)CC2)c(Cl)c1 | 7.61% | -0.414% | 14.2% | 39.9%
O=c1nc(C=Cc2ccc(Cl)cc2)oc2ccccc12 | 10.5% | -14.5% | 7.96% | 19.3%
Cn1c(C(=O)c2cccc3ccccc23)nc2ccccc21 | 3.04% | 19.9% | 9.04% | 5.95%
Cc1ccc(Nc2nc(-c3ccccn3)cs2)cc1 | 69.6% | 93.5% | 95.4% | 98.4%
CCOc1ccc(-c2nonc2NC(=O)c2cccc(C)c2)cc1OCC | 31.4% | 94.4% | 27.6% | 18.4%

Compound | relative % inhibition ([1]; 0.5 µM) | relative % inhibition ([1]; 5 µM) | relative % inhibition ([2]; 0.5 µM) | relative % inhibition ([2]; 5 µM)
FC(F)(F)c1ccc(Nc2nnnc3ccccc23)cc1 | 7.13% | 2.85% | 25% | 7.26%
COc1ccc(C2Sc3ccccc3N=C3C2=C(O)c2ccccc23)cc1 (stereo not drawn) | 6.74% | 20.4% | 24% | 51.1%
COc1cc(OC)cc(N2C(=O)N(Cc3ccc(C(C)(C)C)cc3)c3ccccc3S2(=O)=O)c1 | 10% | 6.11% | 4.34% | 35.7%
Cc1cc(NC(=O)c2ccc(-c3ccccc3)cc2)no1 | -6.51% | 24.9% | 13.3% | 36.8%
c1ccc2cc3c(Nc4ccc(N5CCOCC5)cc4)ccnc3cc2c1 | -11.9% | 12.3% | 9.42% | 36.1%
COc1ccc(-c2cc(=O)oc3c4c(ccc23)OCN(Cc2ccc(F)cc2)C4)cc1 | -4.17% | 73.2% | 25.1% | 34.8%
CN(C)c1ccc(N2C(N)=NC(N)=NC2(C)C)cc1 | -7.59% | -3.16% | 20.3% | -8.27%
Clc1cc(Br)ccc1-c1ccc(CNCC2CCNCC2)o1 | 92.6% | 100% | 36.1% | 89.9%
COc1cccc(C2(C)Nc3ccccc3-c3nc4ccccc4n32)c1 (stereo not drawn) | -5.06% | 5.7% | 27.8% | 16.2%
CC(Oc1ccc(NC(=O)c2cccs2)cc1)C(=O)c1ccc(Cl)cc1 (stereo not drawn) | 10.9% | 23% | 16.4% | 52.1%
COc1ccc(-c2nc(NC(=O)CS(=O)(=O)c3ccc(F)cc3)sc2C)cc1 | 12.7% | 100% | 73% | 92.9%
COc1ccc(NC(=O)C2c3ccccc3C(=O)N(CC(C)C)C2c2cccs2)cc1Cl (stereo not drawn) | 42.8% | 90.9% | 54.9% | 66%
OC(CNCc1ccccc1)Cn1c2ccccc2c2ccccc21 (stereo not drawn) | 0.736% | 89.9% | 21.5% | 84.7%
CCCN(CCC)CCCNC(=O)c1cc2c(-c3ccc(OC)c(OC)c3)nn(C)c2s1 | 29.6% | 43.5% | 18.3% | -7.44%
COc1cccc(Nc2nc(NCCO)c3ccccc3n2)c1 | 0% | -12.9% | 17.4% | 50.8%
CN(C)CCCNc1c2ccccc2nc2ccccc12 | 85.1% | 101% | 57.9% | 101%
Cc1ccc(Nc2nc(NCCO)c3ccccc3n2)cc1C | -7.63% | 84.7% | 38% | 53.9%
COc1cccc(Cn2c(Oc3ccccc3)nc3c2c(=O)n(C)c(=O)n3C)c1 | 1.22% | -14% | 6.35% | 9.52%
CC(C)(C)c1ccc(C(=O)Nc2nc3ccccc3s2)cc1 | 0.793% | 31% | 6.03% | 2.42%
CCOC(=O)C1=CN(C)C=C(C(=O)OCC)C1c1cc(Br)c(OCC)c(OC)c1 | 38.1% | 89.7% | 16.5% | 37.9%
Cc1cc(C=C2SC(=Nc3ccccc3)N(C3CCCC3)C2=O)c(C)n1-c1ccc(Cl)cc1 | 15% | 2.67% | -2.31% | 31.2%
CCOc1cc2c(cc1OCC)C(c1cc(OC)c(O)cc1Cl)NCC2 (stereo not drawn) | 22.5% | 100% | 25.6% | 48.3%
COc1ccc(C(C)=O)cc1N1C(=O)C2C(C1=O)C1(c3ccccc3)C(=O)C2(c2ccccc2)C(c2ccc(C)cc2)=C1c1ccc(C)cc1 (stereo not drawn) | 52.9% | 93.5% | 78.9% | 73.1%
CCN(CC)CCCNc1nc(-c2ccc(Cl)cc2)nc2ccccc12 | 11.6% | 96.5% | 13.1% | 23.5%

Source: the supplement of paper PMC3842684
